Laboratory results published in article PMC12529666, “Dysregulation of AGO2-miRNA dynamics underlies the AGO2-associated Lessel–Kreienkamp syndrome”.
Numbering of substitutions follows the chain as printed.

B1: GCGCTTTA (ssRNA)
RNA 1: GAGUUCUACAGUCCGACGAUCCCAACGCGCUUUACACCUGGAAUUCUCGGGUGCCAA
RNA 2: UGGAGUGUGACAAUGGUGUUUG
DNA 1: GATCGTCGGACTGTAGAACTC
DNA 2: TTGGCACCCGAGAATTCCA
modifications: constant regions annealed to DNA blockers; guide miR-122 5' phosphate
B2: GCATCTTA (ssRNA)
RNA 1: B1 RNA 1 with G29A, C30U, U31C
RNA 2: UGGAGUGUGACAAUGGUGUUUG
DNA 1: GATCGTCGGACTGTAGAACTC
DNA 2: TTGGCACCCGAGAATTCCA
modifications: constant regions annealed to DNA blockers; guide miR-122 5' phosphate
B3: ATGCTTTA (ssRNA)
RNA 1: B1 RNA 1 with G27A, C28U
RNA 2: UGGAGUGUGACAAUGGUGUUUG
DNA 1: GATCGTCGGACTGTAGAACTC
DNA 2: TTGGCACCCGAGAATTCCA
modifications: constant regions annealed to DNA blockers; guide miR-122 5' phosphate
B4: ATACCCCA (ssRNA)
RNA 1: B1 RNA 1 with G27A, C28U, G29A, U31C, U32C, U33C
RNA 2: UGGAGUGUGACAAUGGUGUUUG
DNA 1: GATCGTCGGACTGTAGAACTC
DNA 2: TTGGCACCCGAGAATTCCA
modifications: constant regions annealed to DNA blockers; guide miR-122 5' phosphate
B5: GCGTTCCG (ssRNA)
RNA 1: B1 RNA 1 with C30U, U32C, U33C, A34G
RNA 2: UGGAGUGUGACAAUGGUGUUUG
DNA 1: GATCGTCGGACTGTAGAACTC
DNA 2: TTGGCACCCGAGAATTCCA
modifications: constant regions annealed to DNA blockers; guide miR-122 5' phosphate
B6: ACACTTTG (ssRNA)
RNA 1: B1 RNA 1 with G27A, G29A, A34G
RNA 2: UGGAGUGUGACAAUGGUGUUUG
DNA 1: GATCGTCGGACTGTAGAACTC
DNA 2: TTGGCACCCGAGAATTCCA
modifications: constant regions annealed to DNA blockers; guide miR-122 5' phosphate
B7: GTGCTTCA (ssRNA)
RNA 1: B1 RNA 1 with C28U, U33C
RNA 2: UGGAGUGUGACAAUGGUGUUUG
DNA 1: GATCGTCGGACTGTAGAACTC
DNA 2: TTGGCACCCGAGAATTCCA
modifications: constant regions annealed to DNA blockers; guide miR-122 5' phosphate
B8: GTACCCTA (ssRNA)
RNA 1: B1 RNA 1 with C28U, G29A, U31C, U32C
RNA 2: UGGAGUGUGACAAUGGUGUUUG
DNA 1: GATCGTCGGACTGTAGAACTC
DNA 2: TTGGCACCCGAGAATTCCA
modifications: constant regions annealed to DNA blockers; guide miR-122 5' phosphate
B9: GTGCCCTA (ssRNA)
RNA 1: B1 RNA 1 with C28U, U31C, U32C
RNA 2: UGGAGUGUGACAAUGGUGUUUG
DNA 1: GATCGTCGGACTGTAGAACTC
DNA 2: TTGGCACCCGAGAATTCCA
modifications: constant regions annealed to DNA blockers; guide miR-122 5' phosphate
B10: GCGTTCTA (ssRNA)
RNA 1: B1 RNA 1 with C30U, U32C
RNA 2: UGGAGUGUGACAAUGGUGUUUG
DNA 1: GATCGTCGGACTGTAGAACTC
DNA 2: TTGGCACCCGAGAATTCCA
modifications: constant regions annealed to DNA blockers; guide miR-122 5' phosphate
B11: GTATTCTA (ssRNA)
RNA 1: B1 RNA 1 with C28U, G29A, C30U, U32C
RNA 2: UGGAGUGUGACAAUGGUGUUUG
DNA 1: GATCGTCGGACTGTAGAACTC
DNA 2: TTGGCACCCGAGAATTCCA
modifications: constant regions annealed to DNA blockers; guide miR-122 5' phosphate
B12: ATACCCTA (ssRNA)
RNA 1: B1 RNA 1 with G27A, C28U, G29A, U31C, U32C
RNA 2: UGGAGUGUGACAAUGGUGUUUG
DNA 1: GATCGTCGGACTGTAGAACTC
DNA 2: TTGGCACCCGAGAATTCCA
modifications: constant regions annealed to DNA blockers; guide miR-122 5' phosphate
B13: ACATTCTG (ssRNA)
RNA 1: B1 RNA 1 with G27A, G29A, C30U, U32C, A34G
RNA 2: UGGAGUGUGACAAUGGUGUUUG
DNA 1: GATCGTCGGACTGTAGAACTC
DNA 2: TTGGCACCCGAGAATTCCA
modifications: constant regions annealed to DNA blockers; guide miR-122 5' phosphate
B14: ACACCCTG (ssRNA)
RNA 1: B1 RNA 1 with G27A, G29A, U31C, U32C, A34G
RNA 2: UGGAGUGUGACAAUGGUGUUUG
DNA 1: GATCGTCGGACTGTAGAACTC
DNA 2: TTGGCACCCGAGAATTCCA
modifications: constant regions annealed to DNA blockers; guide miR-122 5' phosphate
B15: GTACCCCA (ssRNA)
RNA 1: B1 RNA 1 with C28U, G29A, U31C, U32C, U33C
RNA 2: UGGAGUGUGACAAUGGUGUUUG
DNA 1: GATCGTCGGACTGTAGAACTC
DNA 2: TTGGCACCCGAGAATTCCA
modifications: constant regions annealed to DNA blockers; guide miR-122 5' phosphate
B16: GCACTTTA (ssRNA)
RNA 1: B1 RNA 1 with G29A
RNA 2: UGGAGUGUGACAAUGGUGUUUG
DNA 1: GATCGTCGGACTGTAGAACTC
DNA 2: TTGGCACCCGAGAATTCCA
modifications: constant regions annealed to DNA blockers; guide miR-122 5' phosphate
B17: GCATTTTA (ssRNA)
RNA 1: B1 RNA 1 with G29A, C30U
RNA 2: UGGAGUGUGACAAUGGUGUUUG
DNA 1: GATCGTCGGACTGTAGAACTC
DNA 2: TTGGCACCCGAGAATTCCA
modifications: constant regions annealed to DNA blockers; guide miR-122 5' phosphate
B18: GTATTTTA (ssRNA)
RNA 1: B1 RNA 1 with C28U, G29A, C30U
RNA 2: UGGAGUGUGACAAUGGUGUUUG
DNA 1: GATCGTCGGACTGTAGAACTC
DNA 2: TTGGCACCCGAGAATTCCA
modifications: constant regions annealed to DNA blockers; guide miR-122 5' phosphate
B19: GCGTCTTA (ssRNA)
RNA 1: B1 RNA 1 with C30U, U31C
RNA 2: UGGAGUGUGACAAUGGUGUUUG
DNA 1: GATCGTCGGACTGTAGAACTC
DNA 2: TTGGCACCCGAGAATTCCA
modifications: constant regions annealed to DNA blockers; guide miR-122 5' phosphate
B20: GCACCCTG (ssRNA)
RNA 1: B1 RNA 1 with G29A, U31C, U32C, A34G
RNA 2: UGGAGUGUGACAAUGGUGUUUG
DNA 1: GATCGTCGGACTGTAGAACTC
DNA 2: TTGGCACCCGAGAATTCCA
modifications: constant regions annealed to DNA blockers; guide miR-122 5' phosphate
B21: GTGCTCTA (ssRNA)
RNA 1: B1 RNA 1 with C28U, U32C
RNA 2: UGGAGUGUGACAAUGGUGUUUG
DNA 1: GATCGTCGGACTGTAGAACTC
DNA 2: TTGGCACCCGAGAATTCCA
modifications: constant regions annealed to DNA blockers; guide miR-122 5' phosphate
B22: GCGCCCTG (ssRNA)
RNA 1: B1 RNA 1 with U31C, U32C, A34G
RNA 2: UGGAGUGUGACAAUGGUGUUUG
DNA 1: GATCGTCGGACTGTAGAACTC
DNA 2: TTGGCACCCGAGAATTCCA
modifications: constant regions annealed to DNA blockers; guide miR-122 5' phosphate

The binders below were run against AGO2 L192P (Homo sapiens, UniProt Q9UKV8 1-859, L192P;S387D;S824A;S828D;S831D;S834A) (assay: RNA Bind-n-Seq (nitrocellulose filter binding and sequencing); miR-122 guide loaded in AGO2; 60 min incubation; 30 mM Tris pH 8.0, 100 mM potassium acetate, 2 mM magnesium acetate, 0.5 mM TCEP, 0.005% NP-40, 0.01 mg/ml yeast tRNA; 3 nM AGO2-miR-122, 100 nM RNA library; 60; high values mean tight binding). Conditions: protein: recombinant; tags: His6 (N-terminal, pFastBac HTA).
Chain of AGO2 L192P (Q9UKV8 whole entry L192P/S387D/S824A/S828D/S831D/S834A): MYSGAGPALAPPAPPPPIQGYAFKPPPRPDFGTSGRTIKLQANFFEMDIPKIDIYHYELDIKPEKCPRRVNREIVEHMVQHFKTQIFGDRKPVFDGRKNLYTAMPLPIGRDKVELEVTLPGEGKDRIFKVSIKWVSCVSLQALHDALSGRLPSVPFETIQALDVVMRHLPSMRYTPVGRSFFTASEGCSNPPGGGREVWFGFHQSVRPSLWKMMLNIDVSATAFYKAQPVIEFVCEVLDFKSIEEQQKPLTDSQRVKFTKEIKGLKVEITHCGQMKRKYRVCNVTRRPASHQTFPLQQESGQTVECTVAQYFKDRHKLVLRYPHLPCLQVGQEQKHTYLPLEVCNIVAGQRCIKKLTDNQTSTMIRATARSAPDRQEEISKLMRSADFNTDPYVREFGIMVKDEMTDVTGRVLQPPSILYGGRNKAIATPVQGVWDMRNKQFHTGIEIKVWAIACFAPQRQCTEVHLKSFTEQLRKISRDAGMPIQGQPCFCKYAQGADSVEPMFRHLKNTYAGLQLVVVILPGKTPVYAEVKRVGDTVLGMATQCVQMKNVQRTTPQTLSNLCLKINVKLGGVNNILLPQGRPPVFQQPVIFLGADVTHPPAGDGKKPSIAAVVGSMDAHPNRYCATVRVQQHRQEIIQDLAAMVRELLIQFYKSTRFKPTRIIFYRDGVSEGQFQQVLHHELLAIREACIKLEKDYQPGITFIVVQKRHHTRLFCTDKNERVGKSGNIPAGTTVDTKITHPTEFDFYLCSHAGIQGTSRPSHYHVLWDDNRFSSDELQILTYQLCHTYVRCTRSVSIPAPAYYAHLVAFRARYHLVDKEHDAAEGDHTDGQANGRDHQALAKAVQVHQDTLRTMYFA
Summary of the method: (§1)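 His-tagged AGO2 was expressed in Sf9 insect cells by baculovirus, loaded with a synthetic guide RNA, and purified by Ni-NTA and a biotinylated capture oligo. Bound RNA was extracted, reverse-transcribed, barcode-amplified and Illumina-sequenced. Fold enrichment is each sequence's read fraction divided by its input-library read fraction.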

| Binder | binding signal |
| --- | --- |
| B1 | 0.493 fold enrichment over input |
| B2 | 0.487 fold enrichment over input |
| B3 | 0.487 fold enrichment over input |
| B4 | 0.5 fold enrichment over input |
| B5 | 0.404 fold enrichment over input |
| B6 | 0.388 fold enrichment over input |
| B7 | 0.507 fold enrichment over input |
| B8 | 0.468 fold enrichment over input |
| B9 | 0.458 fold enrichment over input |
| B10 | 0.449 fold enrichment over input |
| B11 | 0.434 fold enrichment over input |
| B12 | 0.447 fold enrichment over input |
| B13 | 0.392 fold enrichment over input |
| B14 | 0.472 fold enrichment over input |
| B15 | 0.497 fold enrichment over input |
| B16 | 0.493 fold enrichment over input |
| B17 | 0.476 fold enrichment over input |
| B18 | 0.481 fold enrichment over input |
| B19 | 0.473 fold enrichment over input |
| B20 | 0.416 fold enrichment over input |
| B21 | 0.463 fold enrichment over input |
| B22 | 0.424 fold enrichment over input |

What follows are binders tested against AGO2 A367P (Homo sapiens, UniProt Q9UKV8 1-859, A367P;S387D;S824A;S828D;S831D;S834A) in the same assay as above. Conditions: protein: recombinant; tags: His6 (N-terminal, pFastBac HTA).
Chain of AGO2 A367P (Q9UKV8 whole entry A367P/S387D/S824A/S828D/S831D/S834A): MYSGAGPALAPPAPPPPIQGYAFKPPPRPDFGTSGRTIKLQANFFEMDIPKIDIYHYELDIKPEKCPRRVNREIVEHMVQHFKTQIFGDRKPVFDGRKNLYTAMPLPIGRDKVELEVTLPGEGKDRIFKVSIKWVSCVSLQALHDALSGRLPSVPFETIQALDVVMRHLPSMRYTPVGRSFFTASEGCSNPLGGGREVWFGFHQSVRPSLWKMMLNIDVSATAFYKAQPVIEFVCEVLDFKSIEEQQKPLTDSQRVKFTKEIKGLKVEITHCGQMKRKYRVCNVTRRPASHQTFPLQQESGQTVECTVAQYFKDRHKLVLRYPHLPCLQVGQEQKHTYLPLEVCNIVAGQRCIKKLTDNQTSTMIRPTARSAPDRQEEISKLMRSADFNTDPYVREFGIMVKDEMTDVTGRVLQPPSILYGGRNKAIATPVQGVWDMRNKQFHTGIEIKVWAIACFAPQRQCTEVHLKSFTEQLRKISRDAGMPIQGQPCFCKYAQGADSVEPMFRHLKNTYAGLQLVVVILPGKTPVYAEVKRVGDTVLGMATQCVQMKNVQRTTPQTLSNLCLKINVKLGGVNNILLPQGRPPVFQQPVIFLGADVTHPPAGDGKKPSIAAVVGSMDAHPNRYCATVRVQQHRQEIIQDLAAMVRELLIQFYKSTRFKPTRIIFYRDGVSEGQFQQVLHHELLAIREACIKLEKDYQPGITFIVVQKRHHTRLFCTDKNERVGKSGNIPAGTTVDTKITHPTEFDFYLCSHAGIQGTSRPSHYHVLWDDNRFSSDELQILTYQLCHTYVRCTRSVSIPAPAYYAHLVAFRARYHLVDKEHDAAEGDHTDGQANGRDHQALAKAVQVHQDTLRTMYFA
Summary of the method: as §1

| Binder | binding signal |
| --- | --- |
| B1 | 0.201 fold enrichment over input |
| B2 | 0.189 fold enrichment over input |
| B3 | 0.175 fold enrichment over input |
| B4 | 0.177 fold enrichment over input |
| B5 | 0.149 fold enrichment over input |
| B6 | 0.177 fold enrichment over input |
| B7 | 0.218 fold enrichment over input |
| B8 | 0.168 fold enrichment over input |
| B9 | 0.188 fold enrichment over input |
| B10 | 0.169 fold enrichment over input |
| B11 | 0.164 fold enrichment over input |
| B12 | 0.148 fold enrichment over input |
| B13 | 0.13 fold enrichment over input |
| B14 | 0.217 fold enrichment over input |
| B15 | 0.247 fold enrichment over input |
| B16 | 0.209 fold enrichment over input |
| B17 | 0.18 fold enrichment over input |
| B18 | 0.166 fold enrichment over input |
| B19 | 0.2 fold enrichment over input |
| B20 | 0.171 fold enrichment over input |
| B21 | 0.178 fold enrichment over input |
| B22 | 0.172 fold enrichment over input |

What follows are binders tested against AGO2 T357M (Homo sapiens, UniProt Q9UKV8 1-859, T357M;S387D;S824A;S828D;S831D;S834A) in the same assay as above. Conditions: protein: recombinant; tags: His6 (N-terminal, pFastBac HTA).
Chain of AGO2 T357M (Q9UKV8 whole entry T357M/S387D/S824A/S828D/S831D/S834A): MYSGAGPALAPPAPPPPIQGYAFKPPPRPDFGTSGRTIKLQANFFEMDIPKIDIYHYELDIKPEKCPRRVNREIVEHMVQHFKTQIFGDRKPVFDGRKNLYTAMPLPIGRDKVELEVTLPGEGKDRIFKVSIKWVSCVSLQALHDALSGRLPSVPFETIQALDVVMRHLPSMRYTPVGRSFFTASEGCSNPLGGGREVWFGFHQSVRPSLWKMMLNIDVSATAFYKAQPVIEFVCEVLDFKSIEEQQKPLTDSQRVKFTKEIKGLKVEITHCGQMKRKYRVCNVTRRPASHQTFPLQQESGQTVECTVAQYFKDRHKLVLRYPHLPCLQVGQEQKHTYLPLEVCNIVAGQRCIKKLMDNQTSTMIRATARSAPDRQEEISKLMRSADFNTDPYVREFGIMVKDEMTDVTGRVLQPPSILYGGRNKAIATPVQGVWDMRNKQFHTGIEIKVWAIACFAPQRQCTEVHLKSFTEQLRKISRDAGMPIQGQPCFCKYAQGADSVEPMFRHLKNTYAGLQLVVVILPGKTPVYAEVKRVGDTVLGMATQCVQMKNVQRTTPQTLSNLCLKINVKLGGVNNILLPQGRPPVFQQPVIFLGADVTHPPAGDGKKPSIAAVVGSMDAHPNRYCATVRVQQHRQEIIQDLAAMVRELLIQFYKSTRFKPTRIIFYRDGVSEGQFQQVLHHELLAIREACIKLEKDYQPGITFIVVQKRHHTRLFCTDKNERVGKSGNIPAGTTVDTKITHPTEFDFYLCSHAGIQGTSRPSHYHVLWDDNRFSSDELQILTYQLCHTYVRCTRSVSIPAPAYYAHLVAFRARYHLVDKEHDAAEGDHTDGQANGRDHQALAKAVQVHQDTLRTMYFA
Summary of the method: as §1

| Binder | binding signal |
| --- | --- |
| B1 | 0.695 fold enrichment over input |
| B2 | 0.676 fold enrichment over input |
| B3 | 0.582 fold enrichment over input |
| B4 | 0.552 fold enrichment over input |
| B5 | 0.583 fold enrichment over input |
| B6 | 0.494 fold enrichment over input |
| B7 | 0.615 fold enrichment over input |
| B8 | 0.602 fold enrichment over input |
| B9 | 0.663 fold enrichment over input |
| B10 | 0.609 fold enrichment over input |
| B11 | 0.606 fold enrichment over input |
| B12 | 0.496 fold enrichment over input |
| B13 | 0.531 fold enrichment over input |
| B14 | 0.558 fold enrichment over input |
| B15 | 0.616 fold enrichment over input |
| B16 | 0.763 fold enrichment over input |
| B17 | 0.643 fold enrichment over input |
| B18 | 0.617 fold enrichment over input |
| B19 | 0.656 fold enrichment over input |
| B20 | 0.566 fold enrichment over input |
| B21 | 0.601 fold enrichment over input |
| B22 | 0.675 fold enrichment over input |

These binders were tested against AGO2 F182del (Homo sapiens, UniProt Q9UKV8 1-859, S387D;S824A;S828D;S831D;S834A;del182-182) in the same assay as above. Conditions: protein: recombinant; tags: His6 (N-terminal, pFastBac HTA).
Chain of AGO2 F182del (Q9UKV8 other isoform, or with tags, fused parts or gaps S387D;S824A;S828D;S831D;S834A;del182-182): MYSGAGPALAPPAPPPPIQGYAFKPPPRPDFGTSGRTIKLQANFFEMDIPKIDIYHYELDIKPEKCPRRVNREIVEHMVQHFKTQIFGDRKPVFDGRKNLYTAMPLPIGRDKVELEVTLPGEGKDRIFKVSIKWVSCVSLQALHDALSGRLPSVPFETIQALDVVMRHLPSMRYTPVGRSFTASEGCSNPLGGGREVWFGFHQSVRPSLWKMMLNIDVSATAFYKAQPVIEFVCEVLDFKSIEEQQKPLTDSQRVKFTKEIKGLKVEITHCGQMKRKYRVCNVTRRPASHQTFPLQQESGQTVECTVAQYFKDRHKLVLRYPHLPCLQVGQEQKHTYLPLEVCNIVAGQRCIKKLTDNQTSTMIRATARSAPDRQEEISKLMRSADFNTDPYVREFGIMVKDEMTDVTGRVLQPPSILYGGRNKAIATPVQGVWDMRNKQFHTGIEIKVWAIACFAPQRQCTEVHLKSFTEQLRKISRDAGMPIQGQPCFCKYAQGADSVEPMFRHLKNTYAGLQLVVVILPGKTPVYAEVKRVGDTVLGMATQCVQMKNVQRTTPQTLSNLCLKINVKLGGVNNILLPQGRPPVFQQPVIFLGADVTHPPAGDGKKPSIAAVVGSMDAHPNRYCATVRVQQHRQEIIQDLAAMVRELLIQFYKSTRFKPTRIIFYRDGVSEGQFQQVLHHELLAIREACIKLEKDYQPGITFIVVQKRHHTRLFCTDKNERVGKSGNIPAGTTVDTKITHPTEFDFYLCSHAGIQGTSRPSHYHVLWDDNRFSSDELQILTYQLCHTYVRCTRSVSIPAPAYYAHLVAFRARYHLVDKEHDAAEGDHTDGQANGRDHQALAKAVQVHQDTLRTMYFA
Summary of the method: as §1

| Binder | binding signal |
| --- | --- |
| B4 | 0.199 fold enrichment over input |
| B7 | 0.235 fold enrichment over input |
| B14 | 0.942 fold enrichment over input |
| B15 | 0.455 fold enrichment over input |
| B16 | 0.122 fold enrichment over input |
| B17 | 0.123 fold enrichment over input |
| B20 | 0.176 fold enrichment over input |
